Bioassay records as filed in PubChem.
Not all results are given here.
aSyn UTR act: Activators via SNCA 5'UTR binding, MLPCN; AID 1814, 2009; alpha-synuclein 5'UTR reporter, activators screen; 7.1% of 300,000 active; activity score, % (tested at 7.5 µM), hits read low; in the data active = activity score below about -60%
Numbers without * were called inactive.

SMILES	aSyn UTR act
Clc1ccc(-n2nnc(-c3cccnc3)n2)cc1Cl	-157*
Cc1cc[n+](C2=C([O-])c3ccccc3C(=O)/C2=N\S(=O)(=O)c2cccs2)cc1C	74
Cc1cc(C(=O)N2CCN(c3cccc(Cl)c3)CC2)c(C)o1	-137*
CC1CCN(c2oc(-c3ccccc3Cl)nc2C#N)CC1	-144*
CN(c1ccc(O)cc1)S(=O)(=O)c1ccc2ccccc2c1	-111*
Cn1c(S(=O)(=O)Cc2ccc(Cl)cc2)nc2ccccc21	-65*
Cc1ccc(SCC(=O)N2CCc3ccccc32)cc1	-171*
CN(C)C(=O)c1ccc2c(c1[N+](=O)[O-])C(=O)c1ccccc1C2=O	-116*
COC(=O)c1ccc(COC(=O)CCC(=O)c2cccs2)cc1	-84*
CN(C(=O)c1cc(-c2ccccc2)on1)C1CCCCC1	-188*
COc1ccc2nc(-c3ccccn3)[nH]c2c1	-80*
Cc1ccc(NC(=O)CCC(=O)c2cccs2)c(O)c1	-80*
COc1cccc(NC(=O)NCCC2=CCCCC2)c1	-183*
COc1ccc(C(=O)Nc2cc(Cl)cc(Cl)c2)c(OC)n1	-114*
CCOC(=O)c1ccc(NC(=O)c2ccccc2)cc1	-252*
Cc1ccc(N=Nc2cc(C)ccc2N)cc1	61
C/C(=N/NC(=O)c1ccc2c(c1)OCO2)c1ccc(NC(=O)C(F)(F)F)cc1	-127*
CC(C)(C)NC(=O)COc1ccc(-c2ccccc2)cc1	-110*
O=C(Nc1ccc([N+](=O)[O-])cn1)c1ccc2c(c1)OCO2	-91*
Cc1cc(NC(=O)CSc2nc3c(cc2C#N)CCCC3)no1	-74*
COc1cccc(C2=CC(c3ccc(N(C)C)cc3)n3ncnc3N2)c1 (stereo not given)	-72*
CCN(CC)CCOc1c(Br)ccc2c1sc1nc3n(c(=O)c12)CCC3	-111*
CC(=O)c1ccc(N2CCc3ccccc3C2)c([N+](=O)[O-])c1	-68*
CCC(C)(C)c1nnc(NC(=O)c2ccc([N+](=O)[O-])cc2)s1	-149*
COC(=O)CSc1nc2cc(C)cc(C)c2cc1C#N	-180*
SMILES	aSyn UTR act
COc1ccccc1-n1cc2ccc([N+](=O)[O-])cc2n1	-119*
COC(=O)c1[nH]c2c(c1C)C(=O)CC(c1cccs1)C2 (stereo not given)	85
CCOC(=O)C1CCN(C(=O)CCc2c(C)nc3cc(-c4ccccc4)nn3c2C)CC1	66
c1ccc(-c2ccc(-c3csnn3)cc2)cc1	-131*
Cc1ccc(NC(=O)Nc2ccnc(-c3cccnc3)n2)cc1	110
CC(=O)O[C@H]1C(=O)[C@]2(C)[C@H]([C@H](OC(=O)c3ccccc3)[C@]3(O)C[C@H](OC(=O)[C@H](O)[C@@H](NC(=O)c4ccccc4)c4ccccc4)C(C)=C1C3(C)C)[C@]1(OC(C)=O)CO[C@@H]1C[C@@H]2O	95
O=C(NCCc1ccccc1)c1ccc(Cl)c(S(=O)(=O)N2CCCC2)c1	-67*
c1csc(C2Nc3ccccc3-c3nc4ccccc4n32)c1 (stereo not given)	-83*
O=C(COC(=O)c1ccccc1Cc1ccccc1)Nc1ccc(SC(F)F)cc1	-109*
O=C(OCC(=O)N1CCOCC1)c1cccc(F)c1	-87*
O=C(c1ccc(Br)o1)N1CCc2ccccc21	-154*
O=C1C2=C(c3ccccc31)[N+](=O)[C@@H]1CCCC[C@@H]1N2[O-]	-94*
Cc1ccc(C(=O)/C=C2/NC(=O)CS2)cc1	-103*
CCCc1nn(C)c(C(=O)Nc2cccc(C)c2)c1Cl	-123*
CCCCNC(=O)C1CC(c2cccc(F)c2)=NO1 (stereo not given)	-94*
CCOC(=O)c1c(C)[nH]c(C(=O)Nc2ccc(NC(C)=O)cc2)c1C	89
O=C(NNC(=S)Nc1cccc(Cl)c1)c1ccccc1	-104*
O=C(Nc1nc2c(Cl)ccc(Cl)c2s1)c1ccco1	-184*
Cc1ccccc1OCCC(=O)Nc1ccc2c(C)cc(=O)oc2c1	-64*
CC(C)NC(=S)NC(=O)/C=C/c1ccc(F)cc1	-64*
O=[N+]([O-])c1cccc(-c2nc3ccc([N+](=O)[O-])cc3[nH]2)c1	-142*
COc1ccc(CSc2nnc(SCc3ccc([N+](=O)[O-])cc3)s2)cc1	-122*
Cc1sc(NC(=S)NC(=O)c2ccco2)c(C(N)=O)c1C	-92*
CC(/C=C/c1ccccc1F)=N\NC(=O)c1ccccc1	-144*
Cc1nc(SCC(=O)N2CCc3ccccc32)n[nH]1	-68*
SMILES	aSyn UTR act
O=C(NCCc1ccccc1)c1ccc2c(c1)OCCO2	106
CC(C)C(=O)Nc1ccc2nn(-c3ccc(F)cc3)nc2c1	-71*
CCCCOc1ccc(-c2[nH]ncc2C=O)cc1	-82*
CC1CCCN(C(=O)c2ccc(-c3ccccc3Cl)o2)C1 (stereo not given)	-136*
CC(C)Oc1ccc(C(=O)Nc2ccc([N+](=O)[O-])cc2)cc1	-211*
Cc1cc([N+](=O)[O-])ccc1NC(=O)c1csc(C)c1C	-98*
Cn1/c(=N\NC(=O)C2CCCCC2)sc2ccccc21	-141*
C(=C\c1ccco1)/C1=NN(c2ccccc2)C(c2ccco2)C1 (stereo not given)	-210*
Cc1cc(NC(=S)Nc2ccc(C)c(Cl)c2)n[nH]1	-110*
COc1ccccc1NC(=O)c1ccc2[nH]c(C)c(C)c2c1	-145*
CCOC(=O)c1sc(NC(=O)Nc2ccc(Cl)cc2)cc1C	-135*
COc1cc(/C=C(/C#N)C(=O)Nc2ccccc2)c(Br)cc1OCc1ccc(C(=O)O)cc1	-67*
COCCNC(=O)c1c[nH]c2ccc(S(=O)(=O)N3CCc4ccccc43)cc2c1=O	61
O=C(Nc1ccc(F)cc1F)c1cccc(C(=O)Nc2ccc(F)cc2F)n1	87
Cc1cc(C(=O)CSc2nnc3ccccn23)c(C)n1-c1ccccc1	102
O=C(O)c1ccc(N/N=C/c2cccc3cccnc23)cc1	-89*
CCC(C)c1ccc(NC(=O)C/C(C)=N/NC(=O)c2cnccn2)cc1 (stereo not given)	-63*
Cc1cc(=O)c2cc3nc(-c4cccnc4)oc3c(Br)c2o1	-67*
CC(C)(C)n1cnc2cc(NC(=O)c3ccc(Cl)cc3)ccc21	-138*
COCc1ccc(C(=O)N(C)CC2CCCN(CCc3ccc(OC)cc3)C2)o1 (stereo not given)	-123*
O=C(/C=C/N1CCOCC1)c1coc2ccccc12	-104*
COc1ccccc1NC(=O)c1ccc2nc(C)sc2c1	-105*
Cc1cccnc1NC(=S)Nc1ccc(F)cc1F	-74*
Cc1c(Cl)ccc2sc(NC(=O)C3CC3)nc12	-85*
CCCCn1cnc2sc(-c3ccccc3)cc2c1=O	-213*
SMILES	aSyn UTR act
COCCn1c(C)cc(C(=O)COC(=O)c2ccccc2Br)c1C	55
Cc1ccccc1NC1=C/C(=N\S(=O)(=O)c2cccs2)c2ccccc2C1=O	114
Cc1ccc(-c2cc(C(=O)NC3=NCCS3)c3ccccc3n2)cc1C	-168*
Nc1ccc(-c2cc(N)n(-c3ccccc3)n2)cc1	-104*
COc1cccc(/C=C/C(=O)OC(C)C(=O)Nc2c(C)n(C)n(-c3ccccc3)c2=O)c1 (stereo not given)	-112*
COc1cc(O)oc1C=Nc1ccc(C(F)(F)F)cc1	-89*
Cc1cc(N(C)/N=C/c2ccccc2O)nc(-c2ccccc2O)n1	-97*
O=C(Nc1ccccc1)N1CCc2ccccc2C1	-126*
